This passage reports activity change results from PubChem BioAssay AID743279 (National Center for Advancing Translational Sciences (NCATS), 2014).

SMILES strings stand for the structures. Among all 360,000 compounds or so, about 17,000 (4.7%) were called active. Roughly 5% stayed inconclusive and do not appear here. The sample holds actives, similar compounds and a random draw of the others, so the mix is not that of the screen. Values without a mark were called inactive. No stated cut-off is given here; in the data, active means activity change below about -50%; inconclusive means mostly about -30% to -49%; inactive means weaker than that.
On the % scale 0 is the no-effect control and ±100 the full control effect.

This assay in a line: qHTS for Inhibitors of Inflammasome Signaling: IL-1-beta AlphaLISA Primary Screen. As to conditions: THP-1 LPS/ATP IL-1B secretion, 16 h; at 57.5 µM, stronger effect = lower value. An excerpt:
Inflammasomes are a set of intracellular multi-protein complexes that enable autocatalytic activation of inflammatory caspases and drive the innate immune response to counter harmful agents. […] A qHTS assay, based on AlphaLISA technology, was developed to screen the Molecular Libraries Small Molecule Repository (MLSMR) to look for novel inflammasome inhibitors. The assay detects IL-1B using AlphaLISA anti-IL-1B acceptor and donor beads. A decreased emission signal, indicating reduced IL-1B secretion, is the desired outcome for this assay. NIH Chemical Genomics Center [NCGC] NIH Molecular Libraries Probe Centers Network [MLPCN] MLPCN Grant: MH095513 Assay Provider: Shyam Biswal Ph.D., Johns Hopkins University Immunity. 2012 Jul 27;37(1):85-95. PMID: 22819042 [2] Curr Pharm Des. 2012;18(16):2320-8. PMID: 22390695
Three microliters containing 3000 THP-1 cells were dispensed into the wells of solid, white, tissue culture treated Greiner 1,536-well plates. Library compounds and positive control, Glyburide, were pin-transferred (23 nL) by a Kalypsys pin-tool equipped with a 1,536-pin array, resulting in final compound concentration ranges of 2.5 nM to 57.5 uM. After 1 hr of cell culture incubation (37 °C, 5% CO2), 1 microL of 1 microg/mL lipopolysaccharide (250 ng/mL, final) and 5 mM ATP (1.25 mM, final) were added to stimulate the cells. After 16 hr of cell culture incubation with the compounds, 1.5 uL of anti-IL-1B acceptor beads (6 ug/mL, final) and biotinylated antibody (0.6 nM, final) were added to the plate, followed by a 1 hr incubation at ambient temperature. To detect the secreted IL-1B, 1.5 uL of AlphaLISA SA-Donor beads (24 ug/mL, final) were added, followed by 30 min of incubation in the dark at ambient temperature. The AlphaLISA signal was read by a PerkinElmer EnVision plate reader with an ultrasensitive luminescence detector and 1536 Plate HTS AlphaScreen aperture (excitation of 680nm and emission of 615nm).
On the technique in general: In qHTS, concentration-response curves come from the screen itself.
As to `Cc1ccccc1S(=O)(=O)NC(=O)C1(C)CCN1C(=O)C1(c2ccc(Cl)cc2)CC1` (stereo not drawn), the activity change is 22.8%. With `COc1cc(OC)cc(C(=O)NCCSCc2ccc(Cl)cc2)c1` the figure was 0.652%; with `CCCNC(=O)C1(C)CCN(C(=O)c2ccccc2OC(F)(F)F)C1` (stereo not drawn), 15.8%. With `O=C(Nc1ccc(N2CCCC2=O)cc1)c1cncc(Br)c1`, the activity change is 1.56%. For the molecule `COc1ccc(-c2ccc(CNCCCN3CCOCC3)o2)cc1Cl`, the activity change is -66% (active).

`Cc1c(C(=O)NCc2ccc(C#N)cc2)sc(=O)n1Cc1ccc(C(=O)N(C)C)cc1`: the activity change was -7.66%. Turning to `Cc1ccc(C(CNC(=O)Nc2cccc(C)c2)N2CCN(C)CC2)cc1` (stereo not drawn), the activity change is -20.1%. With `Nc1cccc(-c2cncc(N3CCN(Cc4ccccn4)CC3)n2)c1` the figure was -1.3%. Regarding `COc1ccc(CCNC(=O)c2ccc(NC(=O)CC3SC(N4CCCCC4)=NC3=O)cc2)cc1OC` (stereo not drawn), the activity change was -53.6% (active).

As for `O=C1c2ccccc2-c2ncnc3c(N4CCOCC4)cc(N4CCOCC4)c1c23`, the activity change was -66.7% (active). `CC1(C(=O)NCC2CCOCC2)Cc2c(-c3cccc(C(N)=O)c3)ccnc2O1` (stereo not drawn): the activity change is 40.9%. With `CCc1nc2c(OCc3cccc(OC)c3)cccn2c1N(C)C(=O)C(C)C` the figure was 51.9%. With `O=[N+]([O-])c1ccc(CN2CC(N3CC=CC3)CS2(=O)=O)cc1` (stereo not drawn) the figure was -24.5%; with `O=C(NC1=CC(=O)c2ccccc2C1=O)c1ccccc1`, -96.1% (active); with `COc1ccc(NC(=O)c2sc(=O)n(Cc3ccc(S(=O)(=O)N(C)C)cc3)c2C)cc1`, 6.5%. For the molecule `COC(=O)c1cccc(N2C(=O)C3C4C=CC(CC4)C3C2=O)c1` (stereo not drawn), the activity change is 15.7%. The same measure for `O=C(CC[C@H]1O[C@@H](n2ccc(=O)[nH]c2=O)[C@H](O)[C@@H]1O)N[C@H](Cc1ccccc1)C(=O)NCc1ccco1`: 17.1%. `CCn1cc(C(=O)NC2CCCCCC2)c(=O)c2cc(S(=O)(=O)N3CCCCC3)ccc21`: the activity change was -14.9%. The same measure for `CCN(CCN(C)C)C(=O)c1ccc2nc(C)c(N(C)C(=O)CCc3ccccc3)n2c1`: 10.6%; for `Cc1ccc(C2Nc3ccccc3C(=O)N2CCN2CCNC2=O)cc1` (stereo not drawn): 10.9%; for `O=C(NCc1nnc(SCC(=O)N2CCC(Cc3ccccc3)CC2)o1)c1ccco1`: -92.1% (active). Consider `O=C(OCC(=O)c1c[nH]c2ccccc12)c1cccc(O)c1`, for which the activity change is -4.98%.

In the case of `NC(c1csc(NC(=O)Nc2ccccc2Oc2ccccc2)n1)c1ccccc1Cl` (stereo not drawn), the activity change was -71.7% (active).

As for `NC(=O)c1ccc(N2CCCC2)nc1`, the activity change was 5.48%. The same measure for `O=C1NC[C@H](Cc2ccc(O)cc2)N(C[C@@H]2CCCN2C[C@H](Cc2ccccc2)N2C[C@H](Cc3ccccc3)N(CC3CCCCC3)C(=O)C2=O)C1=O`: -15.5%. In the case of `Cc1ccccc1C(=O)NCC(c1ccco1)N1CCc2ccccc21` (stereo not drawn), the activity change was -20.8%.

Regarding `CCCCN(CCCC)C(=O)CCS(=O)(=O)c1ccc2c(c1)n(C)c(=O)c(=O)n2C`, the activity change is 7.06%.

Turning to `OC(c1ccccc1)c1nc(/C=C/c2ccc(C(F)(F)F)cc2)cs1` (stereo not drawn), the activity change is 15.3%. As to `COc1ccc2cc(C(=O)O)n(CC(=O)c3ccccc3)c2c1`, the activity change is 0%. The same measure for `CC(=O)c1ccc2c(c1)OCCOCCOc1ccc(C(C)=O)cc1OCCOCCO2`: 0%; for `S=C(Nc1cccc(Cl)c1)Nc1ccc2c(c1)OCCO2`: -23.6%.

Consider `Cc1onc(-c2ccccc2)c1-c1nnc(COC(=O)c2ccc(N(C)C)cc2)o1`, for which the activity change is 21.8%.

With `Cc1ccc(C(=O)NNC(=O)OC(C)(C)C)c(Cl)c1`, the activity change was -7.82%. With `CC1(C(=O)NS(=O)(=O)C2CC2)CCCN(C(=O)CSc2ccccc2)C1` (stereo not drawn) the figure was 10.6%.

Consider `COc1cccc2sc(N(CCCN(C)C)C(=O)CCS(=O)(=O)c3ccccc3)nc12`, for which the activity change is -103% (active).

`Cc1onc(C(=O)NCc2ccc(F)cc2)c1[N+](=O)[O-]`: the activity change was 10%. With `CC1CCCC(C)N1C(=O)COC(=O)c1ccccc1C(=O)c1ccccc1` (stereo not drawn) the figure was -9.64%. Regarding `CC1CC(C)CN(CCOc2cccc3ccccc23)C1` (stereo not drawn), the activity change was -68.4% (active). The same measure for `COc1cc(NS(=O)(=O)c2ccc3ccccc3c2)c2ncccc2c1`: 20.6%. In the case of `COc1ccc(Cn2c(=O)oc3ccccc32)cc1`, the activity change was -4.96%. The same measure for `CCc1nc2ccc(C(=O)NC3CCN(Cc4ccccc4)CC3)cn2c1N(C)CCN1CCOCC1`: -15.7%; for `NC(=O)C1CCN(C(=O)COc2cccc3cccnc23)CC1`: 0.882%; for `CN(C)CCCOc1ccc(-c2ccc3nccn3c2)cn1`: -5.3%. The same measure for `COc1ccc(-c2cc(C(=O)N(C)CC(=O)Nc3ccccc3Cl)c3ccccc3n2)cc1OC`: -52.1% (active); for `O=C(Nc1ccccc1)C1CC(=O)n2c(nc3ccccc32)N1` (stereo not drawn): -5.02%; for `COc1ccc(C(=O)COC(=O)c2ccc3ccccc3n2)cc1`: 3.46%.

With `CCOC(=O)C(NC(=O)CC(C)C)(Nc1sc2c(c1C(N)=O)CCCC2)C(F)(F)F` (stereo not drawn), the activity change result is “inactive”. On to `COc1ccc(CSc2nnnn2-c2ccc(O)cc2)cc1F`, for which the activity change is -64.2% (active). The same measure for `CCOc1ccc(C(O)Cc2nc3ccccc3n2C)cc1` (stereo not drawn): -16%; for `FC(F)(F)C1CCCN(c2nsc3ccccc23)C1` (stereo not drawn): -76% (active); for `Cc1ccc(Cn2c(C)c3cnn(CC(=O)NCCN4CCOCC4)c(=O)c3c2C)cc1`: -4.12%. The same measure for `COC1=CC(=O)OC(c2ccc(OC)cc2)C1` (stereo not drawn): -17.1%; for `COc1cccc(-n2cc(C(=O)O)c3ccccc3c2=O)c1`: -59.6% (active); for `O=C(O)C(=Cc1ccccc1[N+](=O)[O-])c1ccccc1`: 12.6%. With `CCc1nc2c(OCc3ccc(F)c(F)c3)cccn2c1N(C)C(=O)c1ccco1` the figure was 10.9%; with `CC/C(=C\c1ccc(Cl)cc1)c1ccncc1`, 3.7%.

As for `O=C(CN1CCCCCC1)NCCN1C(=O)S/C(=C\c2ccccc2Cl)C1=O`, the activity change was -15.4%.

On to `COCCNC(=O)c1cc2c(Br)ccc(Br)c2nc1N`, for which the activity change is -2.49%.

In the case of `Cn1c(=O)c2c(ncn2CCc2ccccc2)n(C)c1=O`, the activity change was 26.6%. Turning to `CCCC(O)(c1ccc(OC)cc1)C(CN(C)C)c1ccccc1` (stereo not drawn), the activity change is -9.06%. For the molecule `CCOc1ccc2nc(C(=O)N3CCCC(C)C3)sc2c1` (stereo not drawn), the activity change was -10.2%. For the molecule `CC1(C(=O)NS(=O)(=O)c2ccc(C#N)cc2)CCN1C(=O)c1ccc(C2CCCCC2)cc1` (stereo not drawn), the activity change was 12.1%. On to `COc1cc(CNc2ncnc3c2ncn3[C@H]2CN(Cc3cccs3)C[C@@H](CO)O2)cc(OC)c1OC`, for which the activity change is 0.705%. For `CC1(C)NC(=O)N(CC(=O)Nc2ccc(-c3ccccc3)cc2)C1=O`, the activity change was 4.98%.

Regarding `CC1=C/C(=N\OS(=O)(=O)c2ccccc2)C=CC1=O`, the activity change is -100% (active). The same measure for `COc1ccc(-c2cc(C(=O)N/N=C/c3cccnc3)c3ccccc3n2)c(OC)c1`: -5.72%. With `CCN(C[C@H]1N[C@@](CC)(C(=O)OC)[C@H]2C(=O)N(Cc3ccccc3)C(=O)[C@@H]12)S(=O)(=O)c1ccccc1` the figure was -2.92%; with `COc1ccc(C(C#N)=C2C=CC(=NO)c3ccccc32)cc1`, -24.6%. Turning to `O=C1N=C(N2CCc3ccccc3C2)S/C1=C\c1ccc(O)cc1`, the activity change is -63.2% (active). Regarding `Brc1ccc2nc(-c3ccccc3)c(Cc3ccccc3)n2c1`, the activity change is 28.2%. The same measure for `CCc1ccc(C(CNc2nc(C(F)(F)F)nc3ccccc23)N(C)C)cc1` (stereo not drawn): -104% (active); for `Clc1ccc(-c2cccc3nccn23)cc1`: 34.4%; for `CCCCN1Cc2c(nc3cc(-c4ccccc4)[nH]n3c2=O)C1=O`: 13%. The same measure for `Cc1ccccc1-c1cc(C(=O)NCC2CC2)n(CC2CC(c3cccnc3)=NO2)n1` (stereo not drawn): -18.9%; for `Cc1cc(C(C)(C)C)cc(S(=O)(=O)Nc2ccc(C(=O)O)cc2)c1C`: 0%; for `NC(c1ccccc1)c1csc(NC(=O)Nc2cccc(C(F)(F)F)c2)n1` (stereo not drawn): -106% (active). `Cc1ccc(S(=O)(=O)N2CCN(C(=O)c3cccs3)CC2)cc1`: the activity change was 0%.

For the molecule `COc1cccc(CNc2nc3nc4c(c(=O)n3[nH]2)CCC4)c1`, the activity change was -4.67%.

Consider `Cc1nc2sc(C(=O)c3ccccc3)c(N)c2c2c1CCCC2`, for which the activity change is -96% (active).

Take `COc1ccc(C(=O)NC2CCN(C(=O)Nc3ccc(F)cc3)CC2)cc1`: the activity change is 17.5%. With `CCc1ccc(OCC(=O)NCC(c2ccc(Cl)cc2)N2CCCCC2)cc1` (stereo not drawn) the figure was -99.8% (active). With `NCCCCC(C(=O)O)N(C(=O)OCc1ccccc1)C(=O)OCc1ccccc1` (stereo not drawn) the figure was -16.2%; with `CN1OC[C@@H]2CN(C(=O)c3cccnc3)[C@H](c3ccc(N4CCCCC4)cc3)C[C@@H]21`, 3.15%; with `O=S1(=O)CC(N2CCN(c3ccccn3)CC2)CN1Cc1ccc(F)cc1` (stereo not drawn), -7.1%.

Turning to `CCNC(=O)c1ccc(OCC(=O)Nc2ccc(F)cc2)c(OC)c1`, the activity change is -5.56%.

Regarding `CCC(C(=O)NCc1cccnc1)n1nc(C)c2sc3ccccc3c2c1=O` (stereo not drawn), the activity change was -16.1%.

As for `CCOc1ccc(C(C)=O)cc1COC(=O)CNC(=O)c1cccs1`, the activity change is -9.33%. Take `CCOc1cc(/C=N/O)ccc1OCc1ccccc1F`: the activity change is -8.72%.
